A selection follows.
aSyn UTR act: Activators working through SNCA 5'UTR binding (MLPCN); alpha-synuclein 5'UTR reporter, activators screen; 7.1% of 300,000 active; activity score, % (tested at 7.5 µM), hits read low; AID 1814; in the data active means activity score below about -60%
* hit, by the source's call.

SMILES | aSyn UTR act
Nc1nc2ccc(C(=O)Nc3ccccc3)cc2s1 | -129*
CN1C(=O)/C(=C2\SC(N3CCCCCC3)=NC2=O)c2ccccc21 | -153*
Cc1cc2oc3ccc(NCCCn4ccnc4)cc3c(=O)c2cc1C | -86*
Cc1ccc(C(=O)N/C(=C\c2ccc(-c3ccccc3[N+](=O)[O-])o2)C(=O)NCCCN2CCOCC2)cc1 | 71
COc1ccc2sc(NCc3ccccc3)nc2c1 | -112*
Cc1ccc(-n2c(-c3ccc(Br)cc3)c[n+]3c2CCc2ccc4cccnc4c2-3)cc1 | 86
CC(C)(C)C(=O)/C(=C/c1ccc(Cl)cc1)n1cncn1 | -173*
S=C(NCCc1ccccc1)N1CCc2ccccc2C1 | -101*
COc1cc(/C=C(/C#N)c2nc3ccccc3[nH]2)ccc1OCC(=O)Nc1ccccc1C(C)C | 103
CCOc1ccc(C2Sc3ccccc3NC3=C2C(=O)OC3)cc1 (stereo not drawn) | -78*
c1ccc(CCc2nc(-c3cccnc3)no2)cc1 | -90*
CC(C)=CC(=O)Nc1nnc(-c2cccnc2)s1 | -67*
COc1ccccc1NC(CC(=O)c1ccccc1)C(=O)OCC(=O)c1ccc(Br)cc1 (stereo not drawn) | -130*
COc1ccccc1C(=O)N/C(N)=N/c1nc2ccccc2o1 | -70*
COc1ccc(/C=N/NC(=O)c2cccnc2)cc1COc1ccc([N+](=O)[O-])cc1 | -75*
COc1cc(OC)cc(C(=O)Nc2ccc(-n3cnnn3)c(C)c2)c1 | -93*
CC(=O)Nc1ccc(N/C=C/C(=O)c2ccc(C)cc2)cc1 | -74*
CCC(=O)Nc1cccc(-c2nnc(SCC(=O)c3ccccc3)n2C)c1 | -103*
COc1cccc(Nc2ncnc3nc[nH]c23)c1 | -83*
COc1cccc(C(=O)Nc2ccc3c(c2)OCO3)c1OC | -128*
Nc1nc(-c2ccc3c(c2)OCCO3)cs1 | -86*
CN(Cc1ccccc1)C(=O)c1ccc([N+](=O)[O-])o1 | -84*
CCc1ccc2[nH]c(=O)c(CN(Cc3ccccc3OC)C(=O)Nc3ccccc3OC)cc2c1 | -72*
COc1ccc(OCc2cc(C(=O)NCCc3ccccc3)no2)c(Cl)c1 | -95*
c1ccc(N/N=C2\CCCc3ccccc32)nc1 | -75*
SMILES | aSyn UTR act
C#C[C@]1(O)CC[C@H]2[C@@H]3CCc4cc(OC)ccc4[C@H]3CC[C@@]21C | -70*
O=C(CSc1ncnc2nc[nH]c12)c1ccccc1 | -87*
Clc1cccc(N/N=C(\Cc2nc3ccccc3[nH]2)c2ccccc2)c1 | -102*
COc1cccc(-c2csc(NC(C)=O)n2)c1 | -181*
C=CCOc1cccc(/C=C/c2nc3ccccc3c(=O)[nH]2)c1 | -182*
O=C(Nc1nnc(Cc2ccccc2)s1)c1cccs1 | -128*
COc1ccc(/C=C/C2=NNC(=O)CC2)cc1 | 60
Cc1ccc2nc(-c3ccc(-c4ccccn4)s3)cn2c1 | -111*
CCOC(=O)C(=O)Nc1nc(-c2ccc3c(c2)CCN3C(=O)C2CC2)c(C)s1 | -76*
Cc1c(C(=O)Nc2cccc([N+](=O)[O-])c2)cnn1-c1ccccc1 | -137*
C=CCNc1ncnc2c1cnn2-c1cccc(C)c1 | -133*
Cc1ccccc1C(=O)Nc1ccc(Br)c(C)n1 | -113*
O=C(Nc1ccccc1C(F)(F)F)c1cc(-c2cccc(O)c2)on1 | -142*
CN(C)c1ccc(/C=C/c2cc[n+]([O-])cc2)cc1 | -114*
Cc1ccccc1OCc1nc2ccccc2c(=O)n1N | -113*
CC(C)(C)c1cc(NC(=O)Nc2ccccc2)no1 | -197*
Cc1cccc(NC(=O)CCNC(=O)c2ccc(Br)cc2)c1 | -93*
CCC1CC(C(=O)Nc2ccccc2)C(=O)O1 (stereo not drawn) | -64*
Cc1ccc(/C(N)=N/OC(=O)c2ccc3ccccc3c2)cc1 | -124*
S=C(N/N=C/c1ccccc1Cl)Nc1ccccc1 | -106*
COc1ccc(NC(=O)c2cn(-c3ccccc3)nc2-c2cc3ccccc3o2)cc1 | -71*
CCCc1ccc2oc(C(=O)NCc3nnc(C)o3)c(C)c2c1 | -128*
O=C(c1cccs1)N1CCN(c2nc3ccccc3s2)CC1 | -66*
Cc1cc(=O)[nH]c(N/N=C/c2cc(C)n(-c3ccccc3)c2C)n1 | -63*
Cc1cc(C(=O)NC2CCC(C)CC2)c(C)o1 (stereo not drawn) | -110*
SMILES | aSyn UTR act
O=C(Oc1ccc(-c2ccccc2)cc1)N1CCCCC1 | -169*
O=[N+]([O-])c1cccnc1Oc1ccc(OCc2ccccc2)cc1 | -79*
O=C(CSc1nc(-c2ccc(F)cc2)cs1)N1CCOCC1 | -119*
Cc1ccccc1-c1noc(-c2ccc(O)cc2)n1 | -226*
N#C/C(=C\c1c(Cl)cccc1Cl)c1nc2ccccc2[nH]1 | -64*
C/C(=N\NC(=O)c1ccco1)c1cc2ccccc2o1 | -94*
O=C1CCCC1C(=O)Nc1ccc2ccccc2c1 (stereo not drawn) | -121*
CSCc1ccc(C(=O)Nc2ccc(C(N)=O)cc2)cc1 | -141*
Cc1c(OCc2ccc([N+](=O)[O-])cc2)ccc2c3c(c(=O)oc12)CCC3 | -114*
O=C(N/N=C/c1cc2c(cc1Br)OCO2)c1cc2ccccc2o1 | -66*
CCN(CC)c1ccc(-c2nn3c(-c4ccccc4OC)nnc3s2)cc1 | 83
Oc1ccccc1/C=N/N1CCN(c2ccccn2)CC1 | -115*
O=[N+]([O-])c1ccc(Cl)c(/C=N/n2c(-c3ccncc3)n[nH]c2=S)c1 | -78*
CN1CCN(c2ccc(NC(=O)c3cccc(OCc4ccccc4)c3)cc2)CC1 | -85*
CC(C)(C)c1cc(CCC(=O)NNC(=S)NC(=O)c2ccccc2)cc(C(C)(C)C)c1O | 66
CC1(C)C(=O)Nc2ccccc2N1C(=O)Cn1ncc(Cl)c(Cl)c1=O | -167*
CC(C)(C)C(=O)OCc1nc(-c2ccc(Cl)cc2)cs1 | -133*
Oc1ccccc1N=Cc1sc2ccccc2c1Cl | -104*
CN1N=C(C(=O)Nc2ccc3c(c2)CCC3)CCC1=O | -140*
CC(C)c1ccc(C(=O)CSc2ncn[nH]2)cc1 | -137*
Cc1ccc(SCc2nc3ccccc3[nH]2)cc1 | -128*
C(=N\Nc1cc(N2CCCCC2)ncn1)/c1ccco1 | -129*
COC(=O)c1ccccc1OCCCOc1ccc(C=O)cc1OC | -107*
c1ccc(CSc2cc3ccccc3[nH]2)cc1 | -132*
Cc1ccc(-c2nc3cccnc3s2)cc1NC(=O)c1ccco1 | -198*
SMILES | aSyn UTR act
CCC(=O)Nc1ccc(-c2cc3ccccc3oc2=O)cc1 | 54
O=C(N/N=C/c1ccccc1[N+](=O)[O-])c1ccc2nc[nH]c2c1 | -113*
CCOC(=O)C1CCN(c2ncnc3c(C)csc23)CC1 | -69*
c1ccc(COc2ccc(OCCCCN3CCCCC3)cc2)cc1 | -82*
S=C(c1ccc(-c2ccc(Cl)cc2Cl)o1)N1CCCCC1 | -208*
Cc1ccc(-n2c(C)cc(/C=c3/sc4nc5ccccc5n4c3=O)c2C)cc1 | 67
C(=N\Nc1ccccn1)/c1c[nH]c2ccccc12 | -114*
COCC(=O)Nc1nc(-c2ccc([N+](=O)[O-])cc2)cs1 | -70*
CC(C)N1CC(O)=C(c2nc3ccccc3[nH]2)C1=N | -74*
CC(C)CCn1cnc2c(cnn2-c2ccc(F)cc2)c1=O | -83*
O=C(c1ccco1)n1nc(-c2ccc(Cl)cc2)nc1NCc1ccco1 | -176*
